# From the supplement of paper PMC8728848
# This excerpt belongs to a sample that is enriched for the strongest signals.
# B1: Cohesin-marm-DC-ASGPR-CRD (protein)
# chain: LDITSHHHHHHDDLDAVRIKVDTVNAKPGDTVRIPVRFSGIPSKGIANCDFVYSYDPNVLEIIEIEPGDIIVDPNPDKSFDTAVYPDRKIIVFLFAEDSGTGAYAITKDGVFATIVAKVKEGAPNGLSVIKFVEVGGFANNDLVEQKTQFFDGGVNVGDTTEPATPTTPVTTPTTTDDLDAASCPINWVEHQGSCYWFSRSGKTWPEAERYCQLENTHLVVINSREEQNFVQAHLGSAYTWMGLSDPEGVWKWVDGTDYSSGFQNWKPGQPDDWQGHGLGGGEDCAHFHPDGRWNDDVCQRSYHWVCEAGLTQASQDSH
# Legend:
# Assay in all cases: glycan array binding signal (z-score within array); higher = stronger binding
# Settings in all cases: glycan notation: IUPAC condensed, linker removed
# Fuc(a1-2)Gal(b1-3)GalNAc = target: Fuc(a1-2)Gal(b1-3)GalNAc
# Summary of the method: (§1)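 Negative Z-scores can be read as non-binding. The Z-score is calculated within each array and then averaged across arrays of one protein sequence at different concentrations or buffers and across linkers. Arrays, 3228 in all, were curated from the Consortium for Functional Glycomics database and kept only where the protein sequence was available.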
# [1] = target: Fuc(a1-2)Gal(b1-3)[Fuc(a1-4)]GlcNAc(b1-3)[Gal(b1-4)GlcNAc(b1-6)]Gal(b1-4)Glc
# Summary of the method: as §1
# [2] = target: Fuc(a1-2)[Gal(a1-3)]Gal(b1-4)GlcNAc(b1-6)GalNAc
# Summary of the method: as §1
# [3] = target: Fuc(a1-2)[GalNAc(a1-3)]Gal(b1-3)GalNAc(a1-3)[Fuc(a1-2)]Gal(b1-4)GlcNAc
# Summary of the method: as §1
# [4] = target: Fuc(a1-2)[GalNAc(a1-3)]Gal(b1-3)GlcNAc
# Summary of the method: as §1
# [5] = target: Fuc(a1-2)[GalNAc(a1-3)]Gal(b1-3)GlcNAc(b1-6)GalNAc
# Summary of the method: as §1
# [6] = target: Fuc(a1-2)[GalNAc(a1-3)]Gal(b1-4)GlcNAc(b1-3)Gal(b1-4)GlcNAc
# Summary of the method: as §1
# [7] = target: Fuc(a1-2)[GalNAc(a1-3)]Gal(b1-4)GlcNAc(b1-3)Gal(b1-4)GlcNAc(b1-3)Gal(b1-4)GlcNAc
# Summary of the method: as §1
# [8] = target: Fuc(a1-2)[GalNAc(a1-3)]Gal(b1-4)GlcNAc(b1-6)GalNAc
# Summary of the method: as §1
# [9] = target: Fuc(a1-2)[GalNAc(a1-3)]Gal(b1-4)[Fuc(a1-3)]GlcNAc
# Summary of the method: as §1
# [10] = target: Gal(a1-3)Gal(b1-3)GlcNAc(b1-6)GalNAc
# Summary of the method: as §1
# Gal(a1-3)Gal(b1-4)Glc = target: Gal(a1-3)Gal(b1-4)Glc
# Summary of the method: as §1
# Gal(a1-4)GlcNAc = target: Gal(a1-4)GlcNAc
# Summary of the method: as §1
# [11] = target: Gal(b1-3)GlcNAc(b1-6)[Gal(b1-3)]GalNAc
# Summary of the method: as §1
# Gal(b1-4)Glc6S = target: Gal(b1-4)Glc6S
# Summary of the method: as §1
# Gal(b1-4)GlcNAc(b1-2)Man = target: Gal(b1-4)GlcNAc(b1-2)Man
# Summary of the method: as §1
# [12] = target: Gal(b1-4)GlcNAc(b1-2)[Gal(b1-4)GlcNAc(b1-4)]Man(a1-3)[Gal(b1-4)GlcNAc(b1-2)Man(a1-6)]Man(b1-4)GlcNAc(b1-4)GlcNAc
# Summary of the method: as §1
# [13] = target: Gal(b1-4)GlcNAc(b1-2)[Gal(b1-4)GlcNAc(b1-4)]Man(a1-3)[GlcNAc(b1-4)][Gal(b1-4)GlcNAc(b1-2)[Gal(b1-4)GlcNAc(b1-6)]Man(a1-6)]Man(b1-4)GlcNAc(b1-4)GlcNAc
# Summary of the method: as §1
# [14] = target: Gal(b1-4)GlcNAc(b1-3)Gal(b1-4)GlcNAc(b1-3)Gal(b1-4)GlcNAc(b1-2)Man(a1-3)[Gal(b1-4)GlcNAc(b1-3)Gal(b1-4)GlcNAc(b1-3)Gal(b1-4)GlcNAc(b1-2)Man(a1-6)]Man(b1-4)GlcNAc(b1-4)[Fuc(a1-6)]GlcNAc
# Summary of the method: as §1
# [15] = target: Gal(b1-4)GlcNAc(b1-6)[Gal(b1-4)GlcNAc(b1-3)]GalNAc
# Summary of the method: as §1
# [16] = target: Gal3S(b1-4)[Fuc(a1-3)]GlcNAc6S
# Summary of the method: as §1
# Gal3S4S(b1-4)GlcNAc = target: Gal3S4S(b1-4)GlcNAc
# Summary of the method: as §1
# GalNAc3S(b1-4)GlcNAc = target: GalNAc3S(b1-4)GlcNAc
# Summary of the method: as §1
# GalNAc6S(b1-4)GlcNAc = target: GalNAc6S(b1-4)GlcNAc
# Summary of the method: as §1
# [17] = target: GlcNAc(b1-2)Man(a1-3)[GlcNAc(b1-2)Man(a1-6)]Man(b1-4)GlcNAc(b1-4)GlcNAc
# Summary of the method: as §1
# GlcNAc(b1-6)GalNAc = target: GlcNAc(b1-6)GalNAc
# Summary of the method: as §1
# Kdn(a2-3)Gal(b1-3)GalNAc = target: Kdn(a2-3)Gal(b1-3)GalNAc
# Summary of the method: as §1
# [18] = target: Man(a1-2)Man(a1-3)[Man(a1-2)Man(a1-6)]Man
# Summary of the method: as §1
# [19] = target: Man(a1-3)[Man(a1-6)]Man(a1-6)[Man(a1-3)]Man(b1-4)GlcNAc(b1-4)GlcNAc
# Summary of the method: as §1
# [20] = target: Neu5Ac(a2-3)Gal(b1-3)GlcNAc(b1-3)Gal(b1-3)GlcNAc
# Summary of the method: as §1
# [21] = target: Neu5Ac(a2-3)Gal(b1-3)GlcNAc(b1-4)Gal(b1-4)Glc
# Summary of the method: as §1
# [22] = target: Neu5Ac(a2-3)Gal(b1-4)GlcNAc(b1-2)Man(a1-3)[GlcNAc(b1-4)][Neu5Ac(a2-3)Gal(b1-4)GlcNAc(b1-2)Man(a1-6)]Man(b1-4)GlcNAc(b1-4)GlcNAc
# Summary of the method: as §1
# [23] = target: Neu5Ac(a2-3)Gal(b1-4)GlcNAc(b1-2)Man(a1-3)[Neu5Ac(a2-3)Gal(b1-4)GlcNAc(b1-2)Man(a1-6)]Man(b1-4)GlcNAc(b1-4)[Fuc(a1-6)]GlcNAc
# Summary of the method: as §1
# [24] = target: Neu5Ac(a2-3)Gal(b1-4)GlcNAc(b1-2)[Neu5Ac(a2-3)Gal(b1-4)GlcNAc(b1-6)]Man(a1-6)[Neu5Ac(a2-3)Gal(b1-4)GlcNAc(b1-2)Man(a1-3)]Man(b1-4)GlcNAc(b1-4)GlcNAc
# Summary of the method: as §1
# [25] = target: Neu5Ac(a2-3)Gal(b1-4)[Fuc(a1-3)]GlcNAc(b1-3)Gal(b1-4)GlcNAc
# Summary of the method: as §1
# [26] = target: Neu5Ac(a2-3)Gal6S(b1-4)GlcNAc
# Summary of the method: as §1
# Neu5Ac(a2-3)GalNAc = target: Neu5Ac(a2-3)GalNAc
# Summary of the method: as §1
# Neu5Ac(a2-6)Gal(b1-4)Glc = target: Neu5Ac(a2-6)Gal(b1-4)Glc
# Summary of the method: as §1
# [27] = target: Neu5Ac(a2-6)Gal(b1-4)GlcNAc(b1-2)Man(a1-6)Man(b1-4)GlcNAc(b1-4)GlcNAc
# Summary of the method: as §1
# [28] = target: Neu5Ac(a2-6)Gal(b1-4)GlcNAc(b1-2)[Neu5Ac(a2-6)Gal(b1-4)GlcNAc(b1-4)]Man(a1-3)[GlcNAc(b1-4)][Neu5Ac(a2-6)Gal(b1-4)GlcNAc(b1-4)Man(a1-6)]Man(b1-4)GlcNAc(b1-4)GlcNAc
# Summary of the method: as §1
# [29] = target: Neu5Ac(a2-6)Gal(b1-4)GlcNAc(b1-3)Gal(b1-4)GlcNAc
# Summary of the method: as §1
# [30] = target: Neu5Ac(a2-6)Gal(b1-4)GlcNAc(b1-3)Gal(b1-4)GlcNAc(b1-3)GalNAc
# Summary of the method: as §1
# Neu5Ac(a2-6)GalNAc = target: Neu5Ac(a2-6)GalNAc
# Summary of the method: as §1
# [31] = target: Neu5Ac(a2-8)Neu5Ac(a2-8)Neu5Ac(a2-8)Neu5Ac(a2-3)[GalNAc(b1-4)]Gal(b1-4)Glc
# Summary of the method: as §1
# [32] = target: Neu5Ac9Ac(a2-3)Gal(b1-4)GlcNAc
# Summary of the method: as §1
# [33] = target: Neu5Gc(a2-8)Neu5Gc(a2-6)Gal(b1-4)GlcNAc
# Summary of the method: as §1
binder,measurement,setting,value
B1,glycan array binding signal (z-score),Fuc(a1-2)Gal(b1-3)GalNAc,-0.443
same,glycan array binding signal (z-score),[1],-0.444
same,glycan array binding signal (z-score),[2],-0.449
same,glycan array binding signal (z-score),[3],3.71
same,glycan array binding signal (z-score),[4],2.96
same,glycan array binding signal (z-score),[5],2.04
same,glycan array binding signal (z-score),[6],2.91
same,glycan array binding signal (z-score),[7],2.99
same,glycan array binding signal (z-score),[8],2.6
same,glycan array binding signal (z-score),[9],3.78
same,glycan array binding signal (z-score),[10],2.92
same,glycan array binding signal (z-score),Gal(a1-3)Gal(b1-4)Glc,-0.398
same,glycan array binding signal (z-score),Gal(a1-4)GlcNAc,-0.402
same,glycan array binding signal (z-score),[11],-0.041
same,glycan array binding signal (z-score),Gal(b1-4)Glc6S,-0.377
same,glycan array binding signal (z-score),Gal(b1-4)GlcNAc(b1-2)Man,3.13
same,glycan array binding signal (z-score),[12],-0.44
same,glycan array binding signal (z-score),[13],-0.305
same,glycan array binding signal (z-score),[14],-0.304
same,glycan array binding signal (z-score),[15],-0.405
same,glycan array binding signal (z-score),[16],-0.069
same,glycan array binding signal (z-score),Gal3S4S(b1-4)GlcNAc,-0.425
same,glycan array binding signal (z-score),GalNAc3S(b1-4)GlcNAc,-0.449
same,glycan array binding signal (z-score),GalNAc6S(b1-4)GlcNAc,3
same,glycan array binding signal (z-score),[17],-0.449
same,glycan array binding signal (z-score),GlcNAc(b1-6)GalNAc,2.94
same,glycan array binding signal (z-score),Kdn(a2-3)Gal(b1-3)GalNAc,-0.362
same,glycan array binding signal (z-score),[18],-0.447
same,glycan array binding signal (z-score),[19],-0.452
same,glycan array binding signal (z-score),[20],-0.433
same,glycan array binding signal (z-score),[21],-0.449
same,glycan array binding signal (z-score),[22],-0.448
same,glycan array binding signal (z-score),[23],-0.449
same,glycan array binding signal (z-score),[24],-0.331
same,glycan array binding signal (z-score),[25],-0.388
same,glycan array binding signal (z-score),[26],-0.447
same,glycan array binding signal (z-score),Neu5Ac(a2-3)GalNAc,-0.435
same,glycan array binding signal (z-score),Neu5Ac(a2-6)Gal(b1-4)Glc,-0.421
same,glycan array binding signal (z-score),[27],-0.446
same,glycan array binding signal (z-score),[28],-0.368
same,glycan array binding signal (z-score),[29],-0.46
same,glycan array binding signal (z-score),[30],-0.378
same,glycan array binding signal (z-score),Neu5Ac(a2-6)GalNAc,3.16
same,glycan array binding signal (z-score),[31],3.12
same,glycan array binding signal (z-score),[32],-0.447
same,glycan array binding signal (z-score),[33],-0.447
